# PI5P4Ka inh: qHTS for Inhibitors of phosphatidylinositol 5-phosphate 4-kinase (PI5P4K); Phosphatidylinositol 5-phosphate 4-kinase type-2 alpha (Homo sapiens), P48426; PI5P4Kalpha enzyme, ADP-Glo luminescence, 60 min; active compounds read low; max response, %; 330,000 tested, 1.2% active; active means max response of -50% or lower; inconclusive means between -30% and -50%; inactive means -30% or higher; further: value at the top dose of about 77 µM; on the % scale 0 is the no-effect control and ±100 the full control effect
#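 Luminescence from ADP-Glo served as readout of PI5P4Kalpha activity in a qHTS format. Reaction: enzyme, substrate, compound, ATP at 5 microM final, 60 min at RT.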
# JMJD2A Tudor: qHTS Assay for Inhibitors of JMJD2A-Tudor Domain. AlphaScreen JMJD2A-Tudor / H3K4me3 peptide binding. 390,000 tested, 4.4% active. Lysine-specific demethylase 4A (Homo sapiens), O75164. Potency, µM (titrated, usually from 114 µM), inactives show at the highest dose activity change, negative = inhibition, most hits filed as inhibitors; further: potency means the concentration at half of the fitted maximal effect; on the % scale 0 is the no-effect control and ±100 the full control effect; nearly all actives have a fitted effect of over 50% in size
# HP1b binding inh: HTS for Inhibitors of HP1-beta Chromodomain Interactions with Methylated Histone Tails; Chromobox protein homolog 1 (Homo sapiens), P83916; AlphaScreen HP1-beta / biotin-H3K9me3 peptide binding; Potency, µM (doses to about 114 µM), for the others: at the top dose activity change, negative = inhibition, usual class: inhibitors; 390,000 tested, 0.56% active; AID 540317, 2011; further: potency means the concentration at half of the fitted maximal effect; nearly all actives have a fitted effect of over 70% in size
#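 AlphaScreen: HP1-beta (50 nM) preformed 30 min with biotin-H3(1-18)K9me3 peptide (50 nM) in PBS pH 7.4, 0.01% Tween-20. Compound added for 30 min at RT, then streptavidin donor/nickel chelate acceptor beads (10 ug/mL) for 30 min.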
# KAT2A inh: qHTS Assay for Inhibitors of GCN5L2; GCN5L2 HAT assay, ThioGlo1 CoA-SH fluorescence; Potency, µM (highest dose often 58.9 µM), without a hit: at the highest dose activity change, negative = inhibition, usual class: inhibitors; 390,000 tested, 0.21% active; AID 504327, 2011; further: potency means the concentration at half of the fitted maximal effect; on the % scale 0 is the no-effect control and ±100 the full control effect
#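 Free CoA generated was detected with ThioGlo1 (50uM) fluorescence at Ex340nm/Em540nm, read immediately and after 20 min at room temperature. Enzyme, 20 nM in HEPES pH 7.5 buffer, saw compounds 15 min before adding 75uM H3(1-25) peptide and 70uM acetyl-CoA.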
# BAZ2B block: qHTS Assay for Inhibitors of BAZ2B | AlphaScreen BAZ2B-H3K14Ac peptide displacement | Potency, µM (highest dose often 114 µM), inactives show at the top dose activity change, negative = inhibition, usual class: inhibitors | 360,000 tested, 4.4% active | AID 504333, 2011; further: potency means the concentration at half of the fitted maximal effect; on the % scale 0 is the no-effect control and ±100 the full control effect; nearly all actives have a fitted effect of over 60% in size
#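 BAZ2B 50 nM plus b-H3(5-23)K14Ac 50 nM, PBS pH 7.4/0.01% Tween-20, 30 min RT; compound added (max 110 uM), 30 min RT; streptavidin donor/Ni-chelate acceptor beads 10 ug/mL final, 20 min dark; AlphaScreen read.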
# PLK1 PBD inh: qHTS for Inhibitors of PLK1-PDB (polo-like kinase 1 - polo-box domain): Primary Screen; AID 720504, 2013; Serine/threonine-protein kinase PLK1 (Homo sapiens), P53350; 360,000 tested, 2.8% active; Potency, µM, inactives show max response, negative = inhibition, actives largely listed as inhibitors; Plk1 PBD binding of FITC phosphopeptide, fluorescence polarization; further: potency means the concentration at half of the fitted maximal effect; series mostly up to about 57 µM; on the % scale 0 is the no-effect control and ±100 the full control effect; nearly all actives have a fitted effect of over 65% in size
# Target sequence (P53350 whole entry, looked up, the tested form may be a part): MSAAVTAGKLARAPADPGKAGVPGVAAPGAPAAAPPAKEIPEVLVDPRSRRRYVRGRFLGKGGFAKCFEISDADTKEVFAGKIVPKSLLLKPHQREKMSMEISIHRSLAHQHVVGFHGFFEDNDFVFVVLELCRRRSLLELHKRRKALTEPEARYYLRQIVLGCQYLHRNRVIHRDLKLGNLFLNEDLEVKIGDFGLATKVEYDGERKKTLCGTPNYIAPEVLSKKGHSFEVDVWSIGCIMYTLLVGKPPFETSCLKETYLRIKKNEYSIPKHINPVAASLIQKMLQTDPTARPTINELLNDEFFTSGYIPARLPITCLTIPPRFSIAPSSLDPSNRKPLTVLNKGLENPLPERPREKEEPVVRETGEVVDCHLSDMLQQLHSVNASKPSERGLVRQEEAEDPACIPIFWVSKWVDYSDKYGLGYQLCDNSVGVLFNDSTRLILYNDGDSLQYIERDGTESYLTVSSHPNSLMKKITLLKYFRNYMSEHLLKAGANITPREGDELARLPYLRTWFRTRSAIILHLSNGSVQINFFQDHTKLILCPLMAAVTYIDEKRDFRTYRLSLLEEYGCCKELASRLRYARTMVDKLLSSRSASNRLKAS
# The depositor's hits bear a star; u = inconclusive; x = not tested or not shown; [ ] = remark or other dose. Rows were chosen to be rich in hits. Some 7% of all compounds tested hit in one or more screens of this group. Unless noted, the call rests on the fitted dose curve; in most records, active means well fitted curve in the direction sought with a large enough effect; inconclusive means small, poorly fitted or top-dose-only effect, or another doubt; inactive means no such curve, though single readings can be large; an effect the other way counts as inactive or inconclusive.
SMILES,PI5P4Ka inh,JMJD2A Tudor,HP1b binding inh,KAT2A inh,BAZ2B block,PLK1 PBD inh
COc1cccc(Nc2nnc(Cc3cccnc3)c3ccccc23)c1,-5,-18%,33%,-10%,-11%,-6%
COc1ccc(NC(=O)CN2C(=O)S/C(=C/c3cccn3-c3ccc(C(=O)O)cc3)C2=O)cc1,x,x,x,u,18µM*,x
CCOc1cc(/C=N\NC(=O)OC(C)(C)C)ccc1OC(=O)c1ccco1,-26,20µM*,-20%,-12%,x,21µM*
O=[N+]([O-])c1cc(C(F)(F)F)ccc1NCCc1c[nH]c2ccccc12,1,22µM*,u,-19%,11µM*,0%
N/C(=N\OC(=O)c1ccc([N+](=O)[O-])cc1)c1cccnc1,1,-19%,11%,-5%,9%,-7%
O=C(NC1CCN(C(=S)Nc2ccc(F)cc2)CC1)C1CCCCC1,6,4%,24%,0%,0%,5%
COc1ccc(-c2cc(=O)oc3cc(OC(C)C(=O)NC(Cc4c[nH]c5ccc(O)cc45)C(=O)O)ccc23)cc1 (configuration not stated),11,-27%,0%,-13%,50µM*,3%
CCOC(=O)C(=CNc1ncccc1C)C(=O)OCC,x,-3%,11%,-6%,2%,0%
COc1ccc(C)cc1NC(=O)CCS(=O)(=O)c1cc2c3c(c1)CCN3C(=O)CC2,x,32µM*,71µM*,-3%,-16%,x
COc1cc2c(cc1N)-c1ccc(N)cc1C2,-17,14µM*,u,x,x,3%
O=C(O)c1ccc2c(c1)N(Cc1ccccc1)C(=O)c1ccccc1S2=O (configuration not stated),-21,u,24%,0%,11%,27µM*
CCCCn1c(-c2ccc([N+](=O)[O-])cc2)n[nH]c1=S,-14,7.9µM*,u,-5%,-5%,-11%
CC(/C=C1\SC(=S)N(CC(=O)O)C1=O)=C\c1ccccc1,-9,-17%,-1%,u,-16%,u
CCOC(=O)C1CCN(C(=O)COC(=O)CNS(=O)(=O)c2ccc(SC)c([N+](=O)[O-])c2)CC1,2,-14%,23%,x,x,-5%
CCn1c(N2CCC(Cc3ccccc3)CC2)nc2c1c(=O)[nH]c(=O)n2C,4,-27%[11.4 µM],u,-5%,u,30µM*
COc1ccc(NCc2cccn2-c2nnc(N3CCCCCC3)s2)cc1,x,45µM*,u,-19%,-39%[57.1 µM],x
COc1ccccc1C(=O)NNC(=O)c1cccc(C)c1,-19,u,-15%,-14%,0%,17µM*
Cc1ccccc1-n1c(C)n[nH]c1=S,x,20µM*,-4%,-5%,9%[57.1 µM],-27%
CC(=O)c1ccc(N2CCN(C(=O)c3ccc4[nH]c(C)c(C)c4c3)CC2)cc1,2,u,-14%,-8%,x,-11%
CC1=CC(=O)c2c(O)ccc(O)c2C1=O,x,x,x,13µM*,3.5µM*,x
CC(NC(=O)c1ccco1)C(c1cccs1)N1CCN(c2ccccc2)CC1 (configuration not stated),6,u,12%,-5%,u,-6%
COCCOC(=O)/C(C#N)=C/c1cn(Cc2ccccc2)nc1-c1cccnc1,-10,35µM*,16%,-6%,79µM*,27µM*
CC(=O)c1ccc(-c2ccc(C(=O)NC3CC(C)(C)NC(C)(C)C3)o2)cc1,-6,-22%,17%,-3%,-4%,-5%
